# Measured values as given in article PMC7862700, “An all-to-all approach to the identification of sequence-specific readers for epigenetic DNA modifications on cytosine”.
# Tests used:
# Assay in all cases: DAPPL (digital affinity profiling via proximity ligation, sequencing); 10 mM Tris-HCl pH 7.5, 50 mM NaCl, 1 mM DTT, 4% glycerol, room temperature, 30 min; GST-TFs on glutathione beads, 16-mer random dsDNA library, 0.1% formaldehyde crosslink after washing; high values mean tight binding
# FEV = target: T1, FEV (Homo sapiens, UniProt Q99581 1-238); conditions: protein: recombinant; tags: N-terminal GST; dsDNA, one strand shown
# T1 sequence: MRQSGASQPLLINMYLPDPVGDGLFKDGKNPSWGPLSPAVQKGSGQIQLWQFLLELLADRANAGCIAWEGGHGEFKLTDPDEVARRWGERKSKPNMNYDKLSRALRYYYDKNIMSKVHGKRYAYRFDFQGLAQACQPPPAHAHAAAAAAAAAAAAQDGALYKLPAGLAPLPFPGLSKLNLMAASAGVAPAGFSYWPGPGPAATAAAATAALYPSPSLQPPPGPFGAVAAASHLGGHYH
# Outline: (§1)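 The binding signal reported is, for every hexamer, its read frequency for a factor over its read frequency for the tag-only sample. Reads came from pools of yeast-expressed, GST-fused human transcription factors on glutathione beads, barcoded with DNA and mixed with that sample, which were incubated with 200 nmole of a random double-stranded 16-mer DNA library in Tris/NaCl/DTT/glycerol buffer at room temperature for 30 min. After washing, the pools were crosslinked with 0.1% formaldehyde, proximity-ligated with BsaI/T4 ligase for 1 h at 37 °C, PCR-amplified and sequenced on an Illumina NextSeq500.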
# ETV5 = ETV5 (Homo sapiens, UniProt P41161 1-510); conditions: protein: recombinant; tags: N-terminal GST; dsDNA, one strand shown
# Outline: as §1
# HSF1 = HSF1 (Homo sapiens, UniProt Q00613 1-529); conditions: protein: recombinant; tags: N-terminal GST; chain copies: 3; dsDNA, one strand shown
# Outline: as §1
# SPIC = target: T2, SPIC (Homo sapiens, UniProt Q8N5J4 1-248); conditions: protein: recombinant; tags: N-terminal GST; dsDNA, one strand shown
# T2 sequence: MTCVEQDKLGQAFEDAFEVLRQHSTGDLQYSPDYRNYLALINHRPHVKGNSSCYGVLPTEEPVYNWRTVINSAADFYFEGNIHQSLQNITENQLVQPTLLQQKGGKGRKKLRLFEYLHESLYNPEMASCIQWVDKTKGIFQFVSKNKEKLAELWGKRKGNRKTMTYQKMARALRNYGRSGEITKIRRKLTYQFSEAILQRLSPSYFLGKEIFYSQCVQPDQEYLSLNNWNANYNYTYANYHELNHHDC
# Outline: as §1
# ELF4 = ELF4 (Homo sapiens, UniProt Q99607 1-663); conditions: protein: recombinant; tags: N-terminal GST; dsDNA, one strand shown
# Outline: as §1
# ELK4 = target: T3, ELK4 (Homo sapiens, UniProt P28324-2 1-405); conditions: protein: recombinant; tags: N-terminal GST; dsDNA, one strand shown
# T3 sequence: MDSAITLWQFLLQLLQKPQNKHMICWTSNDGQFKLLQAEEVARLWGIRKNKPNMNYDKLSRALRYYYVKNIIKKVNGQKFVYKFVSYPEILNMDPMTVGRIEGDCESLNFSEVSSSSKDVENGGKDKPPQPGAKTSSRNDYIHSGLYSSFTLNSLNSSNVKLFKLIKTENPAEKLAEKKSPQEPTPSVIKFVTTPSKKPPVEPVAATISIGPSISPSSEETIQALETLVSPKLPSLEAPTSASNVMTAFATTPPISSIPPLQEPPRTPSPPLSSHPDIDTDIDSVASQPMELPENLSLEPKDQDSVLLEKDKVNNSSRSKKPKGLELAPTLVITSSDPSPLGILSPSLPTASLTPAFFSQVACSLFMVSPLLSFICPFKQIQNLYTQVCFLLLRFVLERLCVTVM
# Outline: as §1
# ETV2 = target: T4, ETV2 (Homo sapiens, UniProt O00321 1-342); conditions: protein: recombinant; tags: N-terminal GST; dsDNA, one strand shown
# T4 sequence: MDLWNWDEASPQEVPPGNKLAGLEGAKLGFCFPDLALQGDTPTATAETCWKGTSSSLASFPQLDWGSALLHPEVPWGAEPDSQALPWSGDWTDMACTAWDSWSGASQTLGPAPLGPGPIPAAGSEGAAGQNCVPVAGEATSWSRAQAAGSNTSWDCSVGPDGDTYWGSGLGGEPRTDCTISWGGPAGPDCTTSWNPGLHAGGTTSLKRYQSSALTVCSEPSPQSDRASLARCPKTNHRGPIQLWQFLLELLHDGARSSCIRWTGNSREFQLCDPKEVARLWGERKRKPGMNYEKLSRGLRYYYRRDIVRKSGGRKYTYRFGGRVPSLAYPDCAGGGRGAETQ
# Outline: as §1
# ELF3 = target: T5, ELF3 (Homo sapiens, UniProt P78545 1-371); conditions: protein: recombinant; tags: N-terminal GST; dsDNA, one strand shown
# T5 sequence: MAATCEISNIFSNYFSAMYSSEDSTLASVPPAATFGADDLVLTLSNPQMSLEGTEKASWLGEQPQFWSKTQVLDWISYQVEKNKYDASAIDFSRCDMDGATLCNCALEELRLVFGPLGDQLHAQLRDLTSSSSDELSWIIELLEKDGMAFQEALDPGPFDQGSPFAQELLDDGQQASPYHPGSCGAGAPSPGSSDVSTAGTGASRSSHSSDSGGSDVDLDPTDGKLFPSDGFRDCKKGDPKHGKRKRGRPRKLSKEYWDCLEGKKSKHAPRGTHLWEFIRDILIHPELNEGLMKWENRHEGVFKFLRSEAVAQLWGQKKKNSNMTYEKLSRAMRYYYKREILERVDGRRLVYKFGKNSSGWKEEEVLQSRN
# Outline: as §1
# CRX = CRX (Homo sapiens, UniProt O43186 1-299); conditions: protein: recombinant; tags: N-terminal GST; dsDNA, one strand shown
# Outline: as §1
# ETV1 = ETV1 (Homo sapiens, UniProt P50549 1-477); conditions: protein: recombinant; tags: N-terminal GST; dsDNA, one strand shown
# Outline: as §1
# ERF = target: T6, ERF (Homo sapiens, UniProt P50548 1-548); conditions: protein: recombinant; tags: N-terminal GST; dsDNA, one strand shown
# T6 sequence: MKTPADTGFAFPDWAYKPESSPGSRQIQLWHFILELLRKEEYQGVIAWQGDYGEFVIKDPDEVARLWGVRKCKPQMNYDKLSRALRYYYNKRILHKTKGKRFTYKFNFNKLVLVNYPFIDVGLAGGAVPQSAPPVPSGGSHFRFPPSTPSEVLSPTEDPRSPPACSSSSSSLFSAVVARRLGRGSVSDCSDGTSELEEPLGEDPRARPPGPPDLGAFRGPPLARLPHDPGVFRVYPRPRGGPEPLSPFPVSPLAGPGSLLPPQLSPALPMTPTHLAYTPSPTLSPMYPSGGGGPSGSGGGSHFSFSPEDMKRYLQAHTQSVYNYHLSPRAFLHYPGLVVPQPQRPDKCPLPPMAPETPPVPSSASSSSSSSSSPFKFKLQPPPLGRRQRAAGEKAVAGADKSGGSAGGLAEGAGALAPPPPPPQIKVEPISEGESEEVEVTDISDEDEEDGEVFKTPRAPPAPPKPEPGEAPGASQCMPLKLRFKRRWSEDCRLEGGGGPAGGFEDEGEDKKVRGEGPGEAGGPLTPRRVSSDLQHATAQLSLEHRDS
# Outline: as §1
# ETV3L = target: T7, ETV3L (Homo sapiens, UniProt Q6ZN32 1-361); conditions: protein: recombinant; tags: N-terminal GST; dsDNA, one strand shown
# T7 sequence: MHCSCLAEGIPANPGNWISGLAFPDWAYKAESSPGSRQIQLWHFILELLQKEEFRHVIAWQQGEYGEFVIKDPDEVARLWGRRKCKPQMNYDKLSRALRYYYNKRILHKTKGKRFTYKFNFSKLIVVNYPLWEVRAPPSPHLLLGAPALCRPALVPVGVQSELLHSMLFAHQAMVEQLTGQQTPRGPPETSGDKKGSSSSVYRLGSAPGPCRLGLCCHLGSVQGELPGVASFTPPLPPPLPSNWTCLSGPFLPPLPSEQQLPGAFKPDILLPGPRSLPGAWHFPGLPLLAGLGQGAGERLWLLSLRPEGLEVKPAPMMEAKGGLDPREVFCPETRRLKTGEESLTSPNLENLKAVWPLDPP
# Outline: as §1
# ETS2 = target: T8, ETS2 (Homo sapiens, UniProt P15036 1-469); conditions: protein: recombinant; tags: N-terminal GST; dsDNA, one strand shown
# T8 sequence: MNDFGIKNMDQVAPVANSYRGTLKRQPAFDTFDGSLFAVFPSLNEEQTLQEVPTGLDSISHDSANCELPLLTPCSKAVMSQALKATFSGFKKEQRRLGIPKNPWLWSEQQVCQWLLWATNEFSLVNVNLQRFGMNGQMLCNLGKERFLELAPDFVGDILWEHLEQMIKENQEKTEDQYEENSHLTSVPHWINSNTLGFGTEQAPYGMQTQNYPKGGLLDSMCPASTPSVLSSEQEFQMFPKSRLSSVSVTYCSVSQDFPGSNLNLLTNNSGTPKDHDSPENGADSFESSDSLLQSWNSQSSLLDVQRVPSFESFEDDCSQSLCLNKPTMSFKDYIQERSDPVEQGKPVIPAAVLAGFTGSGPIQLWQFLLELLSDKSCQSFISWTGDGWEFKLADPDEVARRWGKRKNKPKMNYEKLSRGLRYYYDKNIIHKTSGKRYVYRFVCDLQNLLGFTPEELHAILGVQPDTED
# Outline: as §1
# SPDEF = target: T9, SPDEF (Homo sapiens, UniProt O95238 1-335); conditions: protein: recombinant; tags: N-terminal GST; dsDNA, one strand shown
# T9 sequence: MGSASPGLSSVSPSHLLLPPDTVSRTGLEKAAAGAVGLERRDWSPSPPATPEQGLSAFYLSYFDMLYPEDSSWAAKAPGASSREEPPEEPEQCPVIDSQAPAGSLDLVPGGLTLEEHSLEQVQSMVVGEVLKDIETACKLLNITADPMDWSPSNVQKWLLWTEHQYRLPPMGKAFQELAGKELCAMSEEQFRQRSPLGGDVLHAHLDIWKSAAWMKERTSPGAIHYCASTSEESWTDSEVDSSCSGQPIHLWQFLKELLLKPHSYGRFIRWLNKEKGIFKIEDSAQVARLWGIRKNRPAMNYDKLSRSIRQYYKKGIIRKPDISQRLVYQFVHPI
# Outline: as §1
# ETV7 = target: T10, ETV7 (Homo sapiens, UniProt Q9Y603 1-341); conditions: protein: recombinant; tags: N-terminal GST; dsDNA, one strand shown
# T10 sequence: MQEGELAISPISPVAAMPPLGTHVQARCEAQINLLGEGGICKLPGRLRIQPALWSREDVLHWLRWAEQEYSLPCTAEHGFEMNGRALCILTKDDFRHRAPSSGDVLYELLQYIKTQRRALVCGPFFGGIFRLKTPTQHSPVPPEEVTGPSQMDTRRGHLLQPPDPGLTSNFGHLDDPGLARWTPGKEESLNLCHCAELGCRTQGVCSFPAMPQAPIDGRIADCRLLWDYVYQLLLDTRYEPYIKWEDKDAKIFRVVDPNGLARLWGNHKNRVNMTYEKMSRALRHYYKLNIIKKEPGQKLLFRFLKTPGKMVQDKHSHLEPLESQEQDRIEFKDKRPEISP
# Outline: as §1
# ELF5 = target: T11, ELF5 (Homo sapiens, UniProt Q9UKW6-2 1-255); conditions: protein: recombinant; tags: N-terminal GST; dsDNA, one strand shown
# T11 sequence: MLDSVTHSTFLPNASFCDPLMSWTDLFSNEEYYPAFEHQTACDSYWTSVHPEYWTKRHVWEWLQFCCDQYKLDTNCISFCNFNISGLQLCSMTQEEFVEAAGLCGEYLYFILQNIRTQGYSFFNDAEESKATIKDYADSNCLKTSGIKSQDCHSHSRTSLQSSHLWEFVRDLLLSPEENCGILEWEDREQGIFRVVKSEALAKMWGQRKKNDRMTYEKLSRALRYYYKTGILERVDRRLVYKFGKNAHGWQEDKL
# Outline: as §1
# ETV3 = target: T12, ETV3 (Homo sapiens, UniProt P41162-2 1-143); conditions: protein: recombinant; tags: N-terminal GST; dsDNA, one strand shown
# T12 sequence: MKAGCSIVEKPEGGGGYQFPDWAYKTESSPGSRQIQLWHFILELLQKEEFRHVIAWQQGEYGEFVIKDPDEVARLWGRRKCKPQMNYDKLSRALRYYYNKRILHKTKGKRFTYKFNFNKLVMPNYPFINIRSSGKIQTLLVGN
# Outline: as §1
# ETV6 = ETV6 (Homo sapiens, UniProt P41212 1-452); conditions: protein: recombinant; tags: N-terminal GST; dsDNA, one strand shown
# Outline: as §1
# Sequence of ETV1 (P50549 whole entry): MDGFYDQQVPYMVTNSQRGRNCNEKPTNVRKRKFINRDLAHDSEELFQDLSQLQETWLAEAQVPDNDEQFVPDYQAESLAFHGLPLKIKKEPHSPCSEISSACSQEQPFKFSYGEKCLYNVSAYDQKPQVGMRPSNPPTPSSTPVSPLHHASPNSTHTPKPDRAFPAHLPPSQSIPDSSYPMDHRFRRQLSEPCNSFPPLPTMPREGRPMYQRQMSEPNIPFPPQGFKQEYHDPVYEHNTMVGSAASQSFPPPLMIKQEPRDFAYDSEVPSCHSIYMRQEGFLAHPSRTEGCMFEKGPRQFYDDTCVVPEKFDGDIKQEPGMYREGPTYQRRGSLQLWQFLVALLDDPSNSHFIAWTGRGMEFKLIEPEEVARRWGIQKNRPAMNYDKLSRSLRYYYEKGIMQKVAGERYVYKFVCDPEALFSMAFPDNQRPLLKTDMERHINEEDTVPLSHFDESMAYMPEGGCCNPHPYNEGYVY
# Sequence of CRX (O43186 whole entry): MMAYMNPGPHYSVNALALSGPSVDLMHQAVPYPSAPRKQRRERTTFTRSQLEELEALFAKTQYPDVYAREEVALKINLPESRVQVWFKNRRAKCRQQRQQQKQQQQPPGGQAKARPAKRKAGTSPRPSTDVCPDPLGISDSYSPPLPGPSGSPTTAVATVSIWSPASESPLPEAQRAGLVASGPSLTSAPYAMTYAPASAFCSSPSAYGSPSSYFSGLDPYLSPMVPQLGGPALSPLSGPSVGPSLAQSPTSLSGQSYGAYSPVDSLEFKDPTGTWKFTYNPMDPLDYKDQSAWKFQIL
# Sequence of HSF1 (Q00613 whole entry): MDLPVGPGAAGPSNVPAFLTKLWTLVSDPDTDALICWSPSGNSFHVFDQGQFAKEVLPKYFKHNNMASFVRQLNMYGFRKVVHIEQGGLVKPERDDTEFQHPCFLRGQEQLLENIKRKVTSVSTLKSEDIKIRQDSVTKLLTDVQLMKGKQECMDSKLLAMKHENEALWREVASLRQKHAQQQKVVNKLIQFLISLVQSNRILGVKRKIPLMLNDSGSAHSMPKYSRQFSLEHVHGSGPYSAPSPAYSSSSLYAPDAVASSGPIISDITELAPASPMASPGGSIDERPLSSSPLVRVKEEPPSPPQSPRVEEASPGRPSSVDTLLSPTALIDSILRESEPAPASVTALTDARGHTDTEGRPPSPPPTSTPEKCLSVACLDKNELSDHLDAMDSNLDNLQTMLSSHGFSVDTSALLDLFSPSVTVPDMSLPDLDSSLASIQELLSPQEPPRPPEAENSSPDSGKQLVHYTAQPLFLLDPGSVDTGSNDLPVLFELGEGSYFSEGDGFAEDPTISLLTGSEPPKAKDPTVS
# Sequence of ETV5 (P41161 whole entry): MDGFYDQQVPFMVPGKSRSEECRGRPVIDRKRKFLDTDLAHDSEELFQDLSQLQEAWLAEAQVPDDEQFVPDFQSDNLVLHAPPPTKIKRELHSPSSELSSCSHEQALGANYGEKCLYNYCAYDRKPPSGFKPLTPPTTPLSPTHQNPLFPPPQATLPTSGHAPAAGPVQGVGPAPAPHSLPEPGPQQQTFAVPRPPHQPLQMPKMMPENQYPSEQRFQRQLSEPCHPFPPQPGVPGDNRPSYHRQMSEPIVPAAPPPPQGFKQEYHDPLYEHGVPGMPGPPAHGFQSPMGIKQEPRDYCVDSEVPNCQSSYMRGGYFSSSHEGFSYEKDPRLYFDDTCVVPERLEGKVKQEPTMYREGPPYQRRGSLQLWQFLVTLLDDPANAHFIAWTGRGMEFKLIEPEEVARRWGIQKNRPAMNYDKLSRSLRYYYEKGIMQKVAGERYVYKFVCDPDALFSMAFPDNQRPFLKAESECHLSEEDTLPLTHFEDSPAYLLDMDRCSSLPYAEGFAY
# Sequence of ETV6 (P41212 whole entry): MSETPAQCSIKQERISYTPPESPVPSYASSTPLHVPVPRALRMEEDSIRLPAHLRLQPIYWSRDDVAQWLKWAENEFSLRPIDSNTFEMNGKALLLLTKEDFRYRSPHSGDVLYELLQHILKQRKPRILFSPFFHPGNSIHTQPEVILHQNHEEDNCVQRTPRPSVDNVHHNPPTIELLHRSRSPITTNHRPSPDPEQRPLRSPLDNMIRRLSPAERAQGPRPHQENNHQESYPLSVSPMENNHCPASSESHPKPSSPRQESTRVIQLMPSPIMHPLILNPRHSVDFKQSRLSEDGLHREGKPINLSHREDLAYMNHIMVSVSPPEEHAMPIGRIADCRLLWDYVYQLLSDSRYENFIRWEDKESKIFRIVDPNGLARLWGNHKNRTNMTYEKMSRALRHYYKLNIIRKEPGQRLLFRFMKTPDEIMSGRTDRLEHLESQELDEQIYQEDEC
# Sequence of ELF4 (Q99607 whole entry): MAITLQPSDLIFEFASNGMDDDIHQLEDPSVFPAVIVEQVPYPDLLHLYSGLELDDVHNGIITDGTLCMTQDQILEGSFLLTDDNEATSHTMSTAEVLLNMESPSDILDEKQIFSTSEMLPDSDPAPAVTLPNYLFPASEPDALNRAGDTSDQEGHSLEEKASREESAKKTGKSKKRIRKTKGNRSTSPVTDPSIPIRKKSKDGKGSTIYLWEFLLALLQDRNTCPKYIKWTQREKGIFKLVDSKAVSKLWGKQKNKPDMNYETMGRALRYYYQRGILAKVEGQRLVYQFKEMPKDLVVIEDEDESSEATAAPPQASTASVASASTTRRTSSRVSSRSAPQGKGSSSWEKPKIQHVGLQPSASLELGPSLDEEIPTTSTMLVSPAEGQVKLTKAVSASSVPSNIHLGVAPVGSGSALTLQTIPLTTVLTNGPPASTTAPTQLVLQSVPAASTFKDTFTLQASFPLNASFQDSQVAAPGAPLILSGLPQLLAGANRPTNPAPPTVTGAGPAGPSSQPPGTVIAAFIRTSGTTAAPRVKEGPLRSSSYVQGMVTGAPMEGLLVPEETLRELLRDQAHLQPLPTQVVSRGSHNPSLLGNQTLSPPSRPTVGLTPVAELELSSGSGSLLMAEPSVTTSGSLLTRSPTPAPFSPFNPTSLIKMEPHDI
sequence,measurement,setting,value
CATTCT,binding signal,FEV,"1.29 fold enrichment (6-mer frequency, TF over GST control)"
same,binding signal,ETV5,"1.28 fold enrichment (6-mer frequency, TF over GST control)"
same,binding signal,HSF1,"2.56 fold enrichment (6-mer frequency, TF over GST control)"
same,binding signal,SPIC,"1.31 fold enrichment (6-mer frequency, TF over GST control)"
same,binding signal,ELF4,"1.37 fold enrichment (6-mer frequency, TF over GST control)"
same,binding signal,ELK4,"1.36 fold enrichment (6-mer frequency, TF over GST control)"
same,binding signal,ETV2,"1.36 fold enrichment (6-mer frequency, TF over GST control)"
same,binding signal,ELF3,"1.22 fold enrichment (6-mer frequency, TF over GST control)"
same,binding signal,CRX,"1.63 fold enrichment (6-mer frequency, TF over GST control)"
same,binding signal,ETV1,"1.31 fold enrichment (6-mer frequency, TF over GST control)"
same,binding signal,ERF,"1.43 fold enrichment (6-mer frequency, TF over GST control)"
same,binding signal,ETV3L,"1.31 fold enrichment (6-mer frequency, TF over GST control)"
same,binding signal,ETS2,"1.23 fold enrichment (6-mer frequency, TF over GST control)"
same,binding signal,SPDEF,"1.24 fold enrichment (6-mer frequency, TF over GST control)"
same,binding signal,ETV7,"1.35 fold enrichment (6-mer frequency, TF over GST control)"
same,binding signal,ELF5,"1.27 fold enrichment (6-mer frequency, TF over GST control)"
same,binding signal,ETV3,"1.21 fold enrichment (6-mer frequency, TF over GST control)"
same,binding signal,ETV6,"1.34 fold enrichment (6-mer frequency, TF over GST control)"
